# Compound activity from PubChem.
# mIDH1 inhibitor: human IDH1 R132H inhibition. O75874. IDH1-R132H enzyme, NADPH consumption, diaphorase/resazurin fluorescence. Potency, µM (doses to about 76.6 µM), inactives show at the highest dose activity change, negative = inhibition, actives largely listed as inhibitors. 390,000 compounds, 0.093% hits. AID 602179; also: potency is read from the fitted curve at half-maximal effect; % is scaled to controls: 0 for no effect and ±100 for the full control effect; nearly all actives have a fitted effect of over 65% in size
#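 IDH1-R132H (0.5 ug/mL) preincubated 30 min with compound, then NADPH (0.016 mM) and alpha-KG (2 mM) added; 80 min at RT, pH 7.5. Remaining NADPH coupled via diaphorase/resazurin to fluorescence (540/590 nm); concentration-response curves normalized to no-enzyme control.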
# TrxR1 substrate: rat thioredoxin reductase 1 substrate activity. purified TrxR1 substrate turnover, NADPH consumption readout. 390,000 compounds, 0.01% hits. Potency, µM (top dose mostly 114 µM), for the others: at the top dose activity change, negative = substrate turnover. O89049; also: potency is read from the fitted curve at half-maximal effect; % is scaled to controls: 0 for no effect and ±100 for the full control effect; nearly all actives have a fitted effect of over 50% in size
# Target sequence (O89049 whole entry, looked up): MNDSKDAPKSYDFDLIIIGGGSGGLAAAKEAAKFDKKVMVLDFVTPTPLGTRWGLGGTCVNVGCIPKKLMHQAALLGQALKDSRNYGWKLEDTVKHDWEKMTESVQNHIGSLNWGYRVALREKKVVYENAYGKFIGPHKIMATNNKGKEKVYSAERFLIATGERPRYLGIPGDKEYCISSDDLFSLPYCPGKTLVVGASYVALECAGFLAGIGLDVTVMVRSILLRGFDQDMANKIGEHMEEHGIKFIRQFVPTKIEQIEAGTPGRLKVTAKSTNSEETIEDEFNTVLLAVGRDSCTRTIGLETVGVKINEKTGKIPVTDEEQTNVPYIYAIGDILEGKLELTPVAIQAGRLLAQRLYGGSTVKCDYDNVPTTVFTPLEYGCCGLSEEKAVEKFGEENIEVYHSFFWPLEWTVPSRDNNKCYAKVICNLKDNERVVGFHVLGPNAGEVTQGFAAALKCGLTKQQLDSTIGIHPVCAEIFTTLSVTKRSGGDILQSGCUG
#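 Rat TrxR1, dispensed at 90 nM, was prereduced with 400 uM NADPH (final) for 5 min at ~22 deg C, then incubated with compound 15 min before 400 uM selenite. A first-read NADPH fluorescence drop versus no-compound background flagged substrates.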
# rTrxR1 inhibitor: rat TrxR1 inhibition; O89049; recombinant rTrxR1, NADPH fluorescence consumption, selenite substrate; Potency, µM (highest dose often 114 µM), for the others: at the top dose activity change, negative = inhibition, actives largely listed as inhibitors; 390,000 compounds, 1% hits; also: potency is read from the fitted curve at half-maximal effect; % is scaled to controls: 0 for no effect and ±100 for the full control effect; nearly all actives have a fitted effect of over 65% in size
#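 Rat TrxR1 (90 nM in the dispensed reagent) was pre-reduced with 400 uM NADPH for 5 min at room temperature, then incubated with compound for 15 min. After 400 uM selenite was added, NADPH fluorescence (Ex 340/Em 450 nm) was followed for 8 min.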
# BRCA1 expr act: increases BRCA1 expression; MCF7-BRCA1-FFLuc reporter, luminescence, 48 h; response scale: scaled: vehicle 0%, 10 µM genistein 100%; Potency, µM (titrated, usually from 46.1 µM), for inactives: at the top dose activation, actives largely listed as activators; 380,000 compounds, 1.1% hits; AID 624202; also: potency is read from the fitted curve at half-maximal effect; nearly all actives have a fitted effect of over 80% in size
#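 Cells: MCF7-BRCA1-FFLuc, 2000/well. Exposure: 48 h, 37 °C, 5% CO2. Read: luminescence, 15 min post-substrate. Controls: genistein 10 microM (maximal activation), DMSO (neutral).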
# IL-2 act: IL-2 activation | activation, % (series mostly up to about 46 µM) | IL-2 activation reporter assay, cell-based qHTS; stimulated with anti-CD3/CD4/CD28 beads; in transgenic mouse T cells | 360,000 compounds, 0.065% hits; in the data active = activation above about 50%; inconclusive = mostly about 30% to 49%; also: 0% is about no effect
#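 EGFP and DsRed fluorescence is measured by plate cytometry in unstimulated transgenic mouse T cells exposed to compound for 60 minutes, then stimulated 18 hours at 37 degrees C with anti-CD3/anti-CD4 beads plus anti-CD28.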
# Giardia kill: kills Giardia lamblia; AID 540267; Giardia lamblia trophozoite viability; activity change, % at 7.66 µM, hits read low; 340,000 compounds, 0.15% hits; in the data active = activity change below about -80%; inconclusive = between about -30% and that limit;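 also: parasites exposed to compound for two days anaerobically before the ATP read; % is scaled to controls: 0 for no effect and ±100 for the full control effect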
#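 Trophozoites 100 cells/well + cpd; 48 hrs, 37 deg C, anaerobic. ATPLite 1-Step added, 15-30 min RT, luminescence read (ATP-based viability).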
# * = called active by the depositor; i = inactive; ? = inconclusive; . = not tested or not shown; [ ] = dose if it differs, or a comment. Rows were chosen to be rich in hits. Some 2.2% of all compounds tested hit in one or more screens of this group. Unless noted, calls follow the shape of the dose curve; as a rule, active = well fitted curve in the direction sought with a large enough effect; inconclusive = small, poorly fitted or top-dose-only effect, or another doubt; inactive = no such curve, though single readings can be large; an effect the other way counts as inactive or inconclusive.
SMILES,mIDH1 inhibitor,TrxR1 substrate,rTrxR1 inhibitor,BRCA1 expr act,IL-2 act,Giardia kill
CC(=O)c1ccc(OCc2cc(C(=O)N3CCN(c4ccccc4)CC3C)no2)cc1 (configuration not stated),-0.2%,2.7%[57.1 µM],14.8%[57.1 µM],?,-4.3,23.1
O=C(c1ccc(-c2ccccc2Cl)o1)N1CCC1,-1.5%,-2.1%[57.1 µM],-0.1%[57.1 µM],2.82µM*,-0.2,-17.1
O=C(NCCc1ccccc1)C(c1cccs1)N(C(=O)CCl)c1ccc(Cl)cc1 (configuration not stated),-5.8%,2.3%,3.16µM*,-105.9%,-5.9,2.8
Cc1ccc(/C=N/NC(=O)c2ccccn2)s1,3.9%,-12.3%,-2.6%,4.2%,-4.9,-1.5
C/C(=C\c1ccccc1)C(=O)Nc1ccc(Cl)cn1,4.7%,-1.4%,13.5%,7.94µM*,1.0,4.4
S=C(Nc1cccnc1)Nc1cccc2cnccc12,9.6%,-18.8%[57.1 µM],6.4%[57.1 µM],-28.3%,-3.8,-7.2
CCOC(=O)c1ccc(NC(=O)C23CCC(C)(C(=O)O2)C3(C)C)cc1 (configuration not stated),8.5%,-1.5%,-0.7%,10µM*,-1.0,-9.4
CCOC(=O)c1ccc(NC(=S)N2CCC(O)CC2)cc1,-0.7%,2.6%[57.1 µM],-5.5%[57.1 µM],12.6µM*,-3.7,-1.5
CCCS(=O)(=O)c1c(S(=O)(=O)CCC)c2c(C)cccn2c1C(=O)OC,6.2%,14.4%,25.1µM*,1.2%,-0.3,-14.6
COC(=O)Cc1c(C)c2ccc3c(c2oc1=O)CN(Cc1ccc(C)cc1)CO3,13.7%,i,35.5µM*,.,.,.
CCN1C(=O)/C(=C/c2ccc(C)o2)N(C)C1=S,4.9%,-11.0%,31.6µM*,0.1%,-0.7,-4.5
CCc1ccc(NC2=NCC(c3ccccc3)S2)cc1 (configuration not stated),6.1%,-10.6%[57.1 µM],27.2%[57.1 µM],11.2µM*,-3.6,-12.9
O=C(NC(=S)Nc1ccc(S(=O)(=O)N2CCCC2)cc1)c1cccs1,-0.8%,-7.4%,20µM*,-23.6%,-4.0,-15.4
C/C=C1\COC(C(=O)NCc2ccncc2)(C(F)(F)F)C=C1C=C1CCCCC1 (configuration not stated),12.7%,-3.5%,17.8µM*,20.4%,-0.5,35.1
CCCSc1nc(O)c(C(c2ccc(OC)c(O)c2)c2c(O)nc(SCCC)n(C)c2=O)c(=O)n1C,4.1%,9.2%[57.1 µM],11.2µM*,-2.9%,0.7,15.0
COc1ccccc1NC(=O)Nc1nc2ccc(S(N)(=O)=O)cc2s1,-1.0%,7.2%[57.1 µM],15.7%[57.1 µM],3.98µM*,-1.2,3.1
C/C=C(\C)NNC(=O)Cc1ccc(OC)cc1,.,3.1%,6.3%,-4.5%,.,.
Cc1ccc(C(=O)NC(=S)Nc2ccc(S(=O)(=O)N3CCN(C)CC3)cc2)cc1,0.9%,-9.0%,50.1µM*,-33.0%,-7.0,-6.0
Cc1nc(CC(=O)Nc2nc(-c3ccccc3)cs2)cs1,4.2%,-1.3%,7.8%,11.2µM*,0.0,21.0
Cc1cc(C)c2nc(NC(=O)c3cc(C)on3)sc2c1,0.1%,26.5%,-29.5%,9.5%,0.0,-3.3
C=CC(=O)N1C/C(=C/c2ccc(F)cc2)C(=O)/C(=C\c2ccc(F)cc2)C1,-9.8%,-8.4%,25.1µM*,-94.4%,-0.6,5.0
Cc1ccc2c(CC(=O)Nc3ccc(S(=O)(=O)N4CCCCC4C)cc3)coc2c1C (configuration not stated),1.9%,21.7%,19.1%,.,.,.
O=C(Nc1nnc(Cc2ccccc2)s1)c1ccco1,1.4%,6.3%[57.1 µM],24.7%[57.1 µM],12.6µM*,3.6,-3.0
COCCCn1[nH]c2c3c(ccc2c1=O)C(=O)c1ccccc1C3=O,8.3%,-8.1%,2.0%,-43.3%,0.1,-92.7*
CCN(CC)c1ccc(NC(=S)NC(=O)c2cccs2)cc1,-5.2%,-7.1%[57.1 µM],79.4µM*,?,-2.9,4.8
SMILES,mIDH1 inhibitor,TrxR1 substrate,rTrxR1 inhibitor,BRCA1 expr act,IL-2 act,Giardia kill
CCC(=O)N1c2ccc(S(=O)(=O)N3CCC(C)CC3)cc2CC1C (configuration not stated),23.7%,-0.9%,3.8%,0.8%,.,.
N/C(=N\OC(=O)c1ccncc1)c1cccc([N+](=O)[O-])c1,-4.1%,-0.2%,4.8%,7.94µM*,-2.7,9.8
O=C(CSc1nc2c([nH]c3ccccc32)c(=O)n1-c1ccc(F)cc1)NCc1ccc(F)cc1,6.9%,3.8%[57.1 µM],16.7%[57.1 µM],-22.3%,.,.
Cc1cc(Oc2ccc(Cl)cc2Cl)nc(C#N)n1,.,2.7%,-1.0%,-9.5%,.,.
Cc1ccc(NC(=O)C2CCN(C(=O)c3cnn(-c4ccccc4)c3-n3cccc3)CC2)cc1,9.7%,-2.3%,4.8%,-0.4%,.,.
Clc1cccc(CNc2ccn3nc(-c4ccco4)cc3n2)c1,.,.,.,43.8%,1.4,.
CCCS(=O)(=O)c1c(S(=O)(=O)CCC)c2ccccn2c1C(=O)OC,6.4%,12.1%,39.8µM*,-6.8%,-3.3,-5.7
O=C(C#Cc1ccccc1)c1ccco1,11.2%,-0.8%,0.251µM*,-104.1%,-4.2,2.5
COc1ccc(C(=O)N(Cc2sccc2C)C2CCS(=O)(=O)C2)cc1Cl (configuration not stated),.,0.5%,16.8%,.,.,.
Cn1c(=NC(=O)C2CCCCC2)sc2cc([N+](=O)[O-])ccc21,3.5%,-8.2%,12.9%,17.6%,2.5,18.4
COc1ccc(-c2nn(-c3ccccc3)cc2C(=O)O)cc1,2.8%,10.0%,21.9%,1.4%,-1.3,8.0
O=C(CCc1ccc(O)cc1)c1c(O)cc(O)cc1O,-4.5%[38.3 µM],4.5%[57.1 µM],10µM*,10.7%,-0.4,3.7
Cc1cccc(-c2nnc(SCC(=O)N3CCCC3)o2)c1,-5.9%,-1.0%,10.6%,7.08µM*,1.0,-22.5
O=C(Nc1nc2c(F)cccc2s1)c1ccc2c(c1)OCCO2,7.9%,-3.1%[57.1 µM],20.3%[57.1 µM],?,.,.
COC(=O)CCNC(=O)c1ccc2nc(Cc3ccc(OC)cc3)oc2c1,8.7%,-2.6%,19.7%[57.1 µM],0.7%,0.3,2.2
CC12CCC(C(=O)Nc3cccc(NC(=O)C45CCC(C)(C(=O)O4)C5(C)C)n3)(OC1=O)C2(C)C,-2.6%,-11.8%,0.3%,-3.8%,-1.9,43.6
CN(C)c1ccc(/C=C/C(=O)c2cccc(Br)c2)cc1,2.2%,-6.1%,-9.7%,16.9%,?,14.6
CCC(Oc1ccccc1)C(=O)Nc1nnc(S(=O)(=O)N2CCCC2)s1 (configuration not stated),6.6%,-2.1%,20.8%,-23.7%,-0.6,9.0
